Sampled rows, rich in hits. Any-hit rate of the full collection: about 2.2%.
CHRM1 PAM: human M1 muscarinic receptor positive allosteric modulators, primary screen, CHO-K1 cells, Fluo-8 calcium fluorescence, 1536-well | 360,000 compounds, 0.088% hits | Muscarinic acetylcholine receptor M1 (Homo sapiens), P11229 | activation, % at 3 µM | CHO-K1 hM1, ACh EC20; 0% = ACh EC20, 100% = maximal ACh; in the data active = activation above about 19%, passing the limit was not always enough
M4 PAM: human M4 muscarinic receptor positive allosteric modulators, primary screen, CHO-K1 cells, Fluo-8 calcium fluorescence; Muscarinic acetylcholine receptor M4 (Homo sapiens), P08173; CHO-K1 hM4/Gqi5, ACh EC20; 0% = ACh EC20, 100% = maximal ACh; activation, % at 3 µM; 360,000 compounds, 0.4% hits;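 active = activation above its plate's cutoff, the mean activation of sample wells plus 3 SD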
Target sequence (P08173 whole entry, looked up): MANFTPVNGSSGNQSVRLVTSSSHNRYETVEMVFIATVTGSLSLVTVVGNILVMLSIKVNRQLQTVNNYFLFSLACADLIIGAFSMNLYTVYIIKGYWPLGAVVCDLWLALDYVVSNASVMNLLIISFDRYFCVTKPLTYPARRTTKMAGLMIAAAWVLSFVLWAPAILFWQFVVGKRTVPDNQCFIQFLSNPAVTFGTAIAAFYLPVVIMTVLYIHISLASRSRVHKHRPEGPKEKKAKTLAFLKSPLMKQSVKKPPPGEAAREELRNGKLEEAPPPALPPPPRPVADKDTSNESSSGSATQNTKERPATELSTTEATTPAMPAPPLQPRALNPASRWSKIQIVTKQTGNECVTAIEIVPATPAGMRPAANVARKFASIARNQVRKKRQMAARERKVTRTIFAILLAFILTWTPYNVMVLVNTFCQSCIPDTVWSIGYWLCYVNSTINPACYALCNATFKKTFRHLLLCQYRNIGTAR
M4 ag: human M4 muscarinic receptor agonists, primary screen, CHO-K1 cells, Fluo-8 calcium fluorescence; 360,000 compounds, 0.14% hits; CHO-K1 hM4/Gqi5; vehicle 0%, full acetylcholine response 100%; AID 624127, 2012; activation, % at 3 µM;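 active = activation above the run mean over all test wells plus 3 SD, cut at about 32% in these data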;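 note: peak over basal fluorescence ratio per well then scaled between controls; 0% = DMSO wells and 100% = acetylcholine at EC100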
M1 antag: human M1 muscarinic receptor antagonists, primary screen, CHO-K1 cells, Fluo-8 calcium fluorescence, 1536-well | 360,000 compounds, 1.3% hits | Muscarinic acetylcholine receptor M1 (Homo sapiens), P11229 | CHO-K1 hM1, ACh EC80 antagonist | inhibition, % at 3 µM;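 active = percent inhibition above its own plate's cutoff, namely the mean of that plate's compound wells plus 3 SD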;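 note: peak over basal fluorescence ratio during 140 s after agonist addition; 0% = ACh EC80 plus DMSO and 100% = DMSO alone without agonist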
CHRM4 antagonist: human M4 muscarinic receptor antagonists, primary screen, CHO cells, Fluo-8 calcium fluorescence | Muscarinic acetylcholine receptor M4 (Homo sapiens), P08173 | CHO-hM4 cells, ACh EC80 | inhibition, % at 3 µM | 360,000 compounds, 0.73% hits | AID 624125, 2012;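 active = inhibition above its plate's cutoff, the mean inhibition of sample wells plus 3 SD, cut at about 27% in these data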;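 note: 0% = acetylcholine EC80 with DMSO and 100% = DMSO without agonist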
CHRM1 agonist: human M1 muscarinic receptor agonists, primary screen, Fluo-8 calcium fluorescence, CHO-K1 cells, HTS; Muscarinic acetylcholine receptor M1 (Homo sapiens), P11229; CHO-K1 hM1, agonist mode; 0% DMSO, 100% acetylcholine EC100; activation, % at 3 µM; 360,000 compounds, 0.33% hits; AID 588814, 2011;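 active = activation above the run's mean compound activation plus 3 SD, cut at about 16% in these data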;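 note: peak over basal fluorescence ratio within a 140 s kinetic read after compound addition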
Starred values were filed as active, the others as inactive.

SMILES	CHRM1 PAM	M4 PAM	M4 ag	M1 antag	CHRM4 antagonist	CHRM1 agonist
CCOC(=O)C1CCCN(C2CCN(Cc3nc(-c4ccccc4)no3)CC2)C1 (configuration not stated)	-22	-12	1	42*	14	42*
CNc1nc(-c2ccccc2)cc(C(F)(F)F)c1C#N	7	24	1	-7	-1	0
O=c1c2cc(C(F)(F)F)ccc2sn1-c1ccccc1	-3	-4	9	0	4	16*
Cc1ccc2oc(C(=O)NCc3ccccc3)cc(=O)c2c1	2	-1	6	0	-20	0
O=C(c1cc2ccccc2cc1OCC(O)CN1CCCCC1)N1CCCCC1 (configuration not stated)	-19	-11	3	33*	8	-12
COc1ccc(NS(=O)(=O)c2ccc(OCC(=O)N3CCOCC3)cc2)cc1	-2	1	3	3	14	0
CCCn1c(SCC(=O)Nc2cccc(F)c2)nc(O)cc1=O	-1	-11	41*	0	27*	-2
COc1ccc(OCCNC(=O)C2(C)CCN2Cc2ccc(SC)cc2)cc1 (configuration not stated)	-11	-8	9	11	9	-6
CC1CCN(CCCNC(=O)C2CCC(CNS(=O)(=O)c3ccccc3)CC2)CC1 (configuration not stated)	0	3	1	-3	-13	-4
O=C(CCn1nc(-c2ccccc2)c2ccccc2c1=O)NCC1CCCO1 (configuration not stated)	4	6	1	-1	3	-2
CN(C(=O)CCCN1C(=O)c2ccccc2C1=O)C1CCCCC1	-8	4	2	18	-5	-5
Cc1ccc(S(=O)(=O)NC(=O)C2(C)CCN2C(=O)Cc2ccc(-c3ccccc3)cc2)cc1 (configuration not stated)	-1	1	0	-1	-3	-2
COc1cc(CNCCO)ccc1OCCc1ccccc1	7	20*	8	-20	29*	-2
c1coc(CN(Cc2ccco2)c2ncnc3c2oc2ccccc23)c1	-16	-23	7	37*	37*	0
Cc1ccc2oc(C(=O)Nc3ccc(S(=O)(=O)Nc4onc(C)c4C)cc3)cc(=O)c2c1	-1	-1	0	3	9	-3
Nc1ccc2nc(-c3ccccc3)sc2c1	10	7	1	-7	5	-4
CCCCCCN1CCN(C2CN(CCCC)S(=O)(=O)C2)CC1 (configuration not stated)	-18	-9	0	20	5	-7
CCN(c1cccc(C(F)(F)F)c1)S(=O)(=O)c1ccc2c(c1)CCN2C(=O)C1CC1	-16	-11	7	33*	-3	0
COC(=O)c1c(N)sc(C(C)=O)c1C	20	3	0	0	-11	16*
Cc1c(NC(=O)c2ccccc2NS(=O)(=O)c2ccc(F)cc2)c(=O)n(-c2ccccc2)n1C	2	-5	0	0	4	-6
O=C(c1cc(-c2ccc(Br)cc2)nc2ccccc12)N1CCN(c2ccccc2O)CC1	4	-5	8	6	16	-2
Cc1cc(C)nc(/N=C(\N)Nc2cccc(OCc3ccccc3)c2)n1	-28	-17	81*	59*	68*	26*
COc1ccc(O)c(C(=O)/C=C/c2cc3ccccc3o2)c1	13	19*	1	-20	-16	3
COc1cc(NC(=O)c2noc(C)c2[N+](=O)[O-])c(OC)cc1Cl	2	0	2	-1	-13	-5
CC(NC(=O)Nc1cccc(Cl)c1)C(c1cccs1)N1CCCC1 (configuration not stated)	-6	-2	9	10	3	-7
COc1ccc(OCCn2c(N)nc3ccccc32)cc1	13	2	5	-4	-2	-4
